Pf growth 96h – P. falciparum growth inhibition at 96 hour, primary screen for plastid delayed-death inhibitors; P. falciparum luciferase reporter growth, 96 h; actives 6.9% (n = 320,000); Potency, µM (top dose mostly 28.7 µM), usual class: inhibitors; AID 504834
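P. falciparum expressing integrated firefly luciferase grown in erythrocytes (2% hematocrit, 0.05% parasitemia final) with compounds for 96 hours at 37 C, 5% CO2. Growth inhibition read as loss of luminescence after adding luciferase detection reagent.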
Pf growth 48h – P. falciparum growth inhibition at 48 hours (one generation). P. falciparum luciferase growth in erythrocytes, 48 h. Potency, µM (top dose mostly 28.7 µM), hits mostly inhibitors. actives 5.9% (n = 310,000). AID 504832
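A one-generation exposure of luciferase-tagged malaria parasites in RPMI 1640/Albumax erythrocyte culture, 37 C and 5% CO2. Inhibition is inferred from decreased luminescence after adding detection reagent.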
Sm TGR block – inhibitors of Schistosoma mansoni thioredoxin glutathione reductase | Q962Y6 | AID 485364 | actives 3% (n = 360,000) | purified TGR, DTNB reduction, TNB absorbance 405 nm | Potency, µM (doses to about 114 µM), hits mostly inhibitors; note: nearly all actives have a fitted effect of over 60% in size
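Kinetic colorimetric format: TGR-catalysed, NADPH-driven DTNB reduction monitored via TNB absorbance. Enzyme dispensed at 20 nM; compound exposure 15 min at room temperature before reaction start.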
SARS PLpro yeast – inhibitors of SARS-CoV papain-like protease in yeast | Potency, µM (titrated, usually from 32.9 µM), most hits filed as activators | actives 0.19% (n = 330,000) | AID 485353 | S. cerevisiae expressing SARS-CoV PLpro, growth rescue; calls by dose curve; note: nearly all actives have a fitted effect of over 55% in size
A number is an active result. The list is not random: actives were taken first. Their share in the collection is about 12%. Unless noted, calls come from the whole dose curve; as a rule, active = well fitted curve in the direction sought with a large enough effect; inconclusive = small, poorly fitted or top-dose-only effect, or another doubt; inactive = no such curve, though single readings can be large; an effect the other way counts as inactive or inconclusive.

Screening COc1ccc(Oc2nnc(-c3ccc(C)cc3)c3ccccc23)cc1 returned Pf growth 96h inactive, Pf growth 48h inactive, Sm TGR block inactive and SARS PLpro yeast inactive.
Cc1cccc(C(=O)N[C@H](C(=O)Nc2cc(S(=O)(=O)N3CCCCC3)ccc2C)C(C)C)c1 was read as Pf growth 96h inconclusive, Pf growth 48h inconclusive, Sm TGR block inactive and SARS PLpro yeast inactive.
Screening COc1cc2c(cc1OC)C(c1ccc(C(F)(F)F)cc1)CC(=O)N2 (stereo not drawn) returned Pf growth 96h inconclusive, Pf growth 48h inconclusive, Sm TGR block inactive and SARS PLpro yeast inactive.
Screening COc1ccc(NC(=O)CSc2ccc3nnc(-c4cccnc4)n3n2)cc1OC returned Pf growth 96h inactive, Pf growth 48h inactive, Sm TGR block inactive and SARS PLpro yeast inactive.
`CCOC(=O)N1CCN(c2ncnc3scc(-c4ccccc4)c23)CC1` gave Pf growth 96h inconclusive, Pf growth 48h inconclusive, Sm TGR block inactive and SARS PLpro yeast inactive.
`CC(C)C(C(=O)NCC1CCCO1)N(CC1CCCO1)C(=O)CNS(=O)(=O)c1ccccc1` (stereo not drawn) gave Pf growth 96h inactive, Pf growth 48h inactive, Sm TGR block inactive and SARS PLpro yeast inactive.
Screening COC(=O)C(CO)Nc1ncnc2onc(-c3ccc(F)cc3)c12 (stereo not drawn) returned Pf growth 96h inconclusive, Sm TGR block inconclusive and SARS PLpro yeast inactive.
For CCCCOc1ccc(C(O)C(CN2CCOCC2)c2ccccc2)cc1 (stereo not drawn) the results were Pf growth 96h inconclusive, Pf growth 48h inconclusive, Sm TGR block inactive and SARS PLpro yeast inactive.
O=C(O)c1ccc(S(=O)(=O)c2ccc3c(c2)C(=O)N(c2ccc(O)cc2)C3=O)cc1 was read as Pf growth 96h inactive, Pf growth 48h inactive, Sm TGR block inactive and SARS PLpro yeast inactive.
CCSc1ncc(Cl)c(C(=O)Nc2ccc(S(=O)(=O)N3CCCCC3CC)cc2)n1 (stereo not drawn) was read as Sm TGR block inactive.
Screening COc1ccc2nc(N3C(=O)/C(=C/c4ccccc4)NC3=S)sc2c1 returned Pf growth 96h 0.83µM, Pf growth 48h inconclusive, Sm TGR block inactive and SARS PLpro yeast inactive.
`O=C(C1CCCC1)N1CCC(CC2CC(c3ccc(Cl)cc3)=NO2)(C(=O)NCC2CCCCC2)CC1` (stereo not drawn) gave Pf growth 96h 1.04µM, Pf growth 48h inconclusive, Sm TGR block inactive and SARS PLpro yeast inactive.
For CC(=O)c1cccc(NS(=O)(=O)c2cc3c(cc2C)NC(=O)CO3)c1 the results were Pf growth 96h 15µM, Pf growth 48h inactive, Sm TGR block inactive and SARS PLpro yeast inactive.
`COc1ccc(S(=O)(=O)c2cnc3ccccc3n2)cc1` gave Pf growth 96h 13.1µM, Pf growth 48h inconclusive, Sm TGR block inconclusive and SARS PLpro yeast inactive.
For Cc1nc(N2CCN(c3ccccn3)CC2)c2c(C)c(C(=O)Nc3c(C)cc(Br)cc3C)sc2n1 the results were Pf growth 96h inactive, Pf growth 48h 1.85µM, Sm TGR block inactive and SARS PLpro yeast inactive.
Cc1ccc(COC(=O)c2ccc(-c3nnn(Cc4ccc(C)cc4)n3)cc2)cc1 was read as Sm TGR block inactive.
Screening C[C@]12CC[C@@H]3c4ccc(O)cc4CC[C@H]3[C@@H]1CC[C@@H]2OC(=O)CCC(=O)O returned Pf growth 96h inactive, Pf growth 48h inactive, Sm TGR block 45µM and SARS PLpro yeast inactive.
`Cc1cc2c(NC(=O)Nc3ccccc3)cccc2nn1` gave Pf growth 96h 13.1µM, Pf growth 48h inconclusive, Sm TGR block inconclusive and SARS PLpro yeast inactive.
`N=C1C=CC=C2C1=NC1(CCCCC1)N2O` gave Pf growth 96h inactive, Pf growth 48h inconclusive, Sm TGR block 20µM and SARS PLpro yeast inactive.
`N=Cc1c(O)n(-c2cccc(Cl)c2)c(=O)[nH]c1=O` gave Pf growth 96h inactive, Pf growth 48h inactive, Sm TGR block inactive and SARS PLpro yeast inactive.
Cc1cc(NC(=O)c2ccc3nc(-c4ccccc4)c(-c4ccccc4)nc3c2)no1 was read as Pf growth 96h 4.7µM, Pf growth 48h 5.2µM, Sm TGR block inactive and SARS PLpro yeast inactive.
`Cc1cc(-c2ccccc2)nc(Oc2ccc(C(C)(C)C)cc2)c1S(C)(=O)=O` gave Pf growth 96h 13µM, Pf growth 48h inconclusive, Sm TGR block inactive and SARS PLpro yeast inactive.
Screening CCN(CC(=O)Nc1ccc(NC(C)=O)cc1)C(=O)/C=C/c1cn(Cc2ccccc2)nc1-c1cccnc1 returned Pf growth 96h 10µM, Pf growth 48h inconclusive, Sm TGR block inactive and SARS PLpro yeast inactive.
For CCN(CC)c1ccc(/C=C/c2cccc[n+]2C)c(OC)c1 the results were Pf growth 96h inactive, Pf growth 48h 0.37µM, Sm TGR block inactive and SARS PLpro yeast inactive.
Cc1cc(Cl)ccc1NC(=O)CN1C(=O)C(=O)N(C2CCCC2)C1=O was read as Pf growth 96h inactive, Pf growth 48h inconclusive, Sm TGR block inactive and SARS PLpro yeast inactive.
CSc1ccc(CCNc2ncnc3onc(-c4ccc(Cl)cc4)c23)cc1 was read as Sm TGR block inactive.

Source: PubChem
